# From paper PMC11006913
# Residue numbers refer to the chain shown, from its start.
# Assays:
# Assay in all cases: PBM; 200 nM protein, PBS
# Conditions in all cases: dsDNA, one strand shown
# HESX1 [1] = target: HESX1 (Homo sapiens, UniProt Q9UBX0 95-180, R165K)
# SIX6 [2] = target: T1, SIX6 (Homo sapiens, UniProt O95475 114-200, L167I)
# T1 sequence: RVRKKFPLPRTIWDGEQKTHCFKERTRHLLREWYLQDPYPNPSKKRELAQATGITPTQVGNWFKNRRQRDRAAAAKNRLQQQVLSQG
# HOXC9 [3] = target: HOXC9 (Homo sapiens, UniProt P31274 178-260, K195R)
# Chain of HOXC9 (Homo sapiens, UniProt P31274 178-260, K195R) (P31274 178-260 K195R): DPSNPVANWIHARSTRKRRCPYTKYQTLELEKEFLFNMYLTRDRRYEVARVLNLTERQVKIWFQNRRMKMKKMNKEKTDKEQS
# SIX6 [4] = target: T2, SIX6 (Homo sapiens, UniProt O95475 114-200, L143V)
# T2 sequence: T1 sequence with L30V, I54L
# PAX4 [5] = target: T3, PAX4 (Homo sapiens, UniProt O43316 9-242, R200K)
# T3 sequence: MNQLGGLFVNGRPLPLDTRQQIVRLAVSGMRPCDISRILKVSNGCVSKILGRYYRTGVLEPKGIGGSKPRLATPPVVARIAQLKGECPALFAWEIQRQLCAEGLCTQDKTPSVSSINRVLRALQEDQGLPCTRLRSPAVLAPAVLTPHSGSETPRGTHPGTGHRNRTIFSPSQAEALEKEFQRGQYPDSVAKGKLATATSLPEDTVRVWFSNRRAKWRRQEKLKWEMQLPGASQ
# SIX6 [6] = target: T4, SIX6 (Homo sapiens, UniProt O95475 114-200, H141N)
# T4 sequence: T1 sequence with H28N, I54L
# SIX6 [7] = target: T5, SIX6 (Homo sapiens, UniProt O95475 114-200, T165P)
# T5 sequence: T1 sequence with T52P, I54L
# PAX4 [8] = target: T6, PAX4 (Homo sapiens, UniProt O43316 9-242)
# T6 sequence: T3 sequence with K192R
# SIX6 [9] = target: T7, SIX6 (Homo sapiens, UniProt O95475 114-200, L167M)
# T7 sequence: T1 sequence with I54M
# SIX6 [10] = target: T8, SIX6 (Homo sapiens, UniProt O95475 114-200, L143M)
# T8 sequence: T1 sequence with L30M, I54L
# SIX6 [11] = target: T9, SIX6 (Homo sapiens, UniProt O95475 114-200, L143I)
# T9 sequence: T1 sequence with L30I, I54L
# SIX6 [12] = target: T10, SIX6 (Homo sapiens, UniProt O95475 114-200, T165G)
# T10 sequence: T1 sequence with T52G, I54L
# HESX1 [13] = target: HESX1 (Homo sapiens, UniProt Q9UBX0 95-180)
# Chain of HESX1 (Homo sapiens, UniProt Q9UBX0 95-180) (Q9UBX0 95-180): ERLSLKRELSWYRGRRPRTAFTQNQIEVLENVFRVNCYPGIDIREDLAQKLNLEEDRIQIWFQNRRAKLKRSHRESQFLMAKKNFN
# HOXA2 [14] = target: HOXA2 (Homo sapiens, UniProt O43364 129-215, R185T)
# Chain of HOXA2 (Homo sapiens, UniProt O43364 129-215, R185T) (O43364 129-215 R185T): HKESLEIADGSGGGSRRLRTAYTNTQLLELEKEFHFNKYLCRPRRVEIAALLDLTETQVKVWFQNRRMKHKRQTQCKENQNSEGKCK
# SIX6 [15] = target: T11, SIX6 (Homo sapiens, UniProt O95475 114-200, T139Q)
# T11 sequence: T1 sequence with T26Q, I54L
# HOXC9 [16] = target: HOXC9 (Homo sapiens, UniProt P31274 178-260)
# Chain of HOXC9 (Homo sapiens, UniProt P31274 178-260) (P31274 178-260): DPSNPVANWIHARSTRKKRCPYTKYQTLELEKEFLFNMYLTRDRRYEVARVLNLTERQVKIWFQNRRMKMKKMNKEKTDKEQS
# SIX6 [17] = target: T12, SIX6 (Homo sapiens, UniProt O95475 114-200, T165A)
# T12 sequence: T1 sequence with T52A, I54L
# PAX4 [18] = target: T13, PAX4 (Homo sapiens, UniProt O43316 9-242, R200Q)
# T13 sequence: T3 sequence with K192Q
# HOXC9 [19] = target: HOXC9 (Homo sapiens, UniProt P31274 178-260, R193K)
# Chain of HOXC9 (Homo sapiens, UniProt P31274 178-260, R193K) (P31274 178-260 R193K): as the sequence (P31274 178-260) above, with R16K counted along it
# HOXA2 [20] = target: HOXA2 (Homo sapiens, UniProt O43364 129-215, R185K)
# Chain of HOXA2 (Homo sapiens, UniProt O43364 129-215, R185K) (O43364 129-215 R185K): as the sequence (O43364 129-215 R185T) above, with T57K counted along it
# PAX4 [21] = target: T14, PAX4 (Homo sapiens, UniProt O43316 9-242, F177V)
# T14 sequence: T3 sequence with F169V, K192R
# SIX6 [22] = target: T15, SIX6 (Homo sapiens, UniProt O95475 114-200, L167V)
# T15 sequence: T1 sequence with I54V
# PAX4 [23] = target: T16, PAX4 (Homo sapiens, UniProt O43316 9-242, F177Y)
# T16 sequence: T3 sequence with F169Y, K192R
# HESX1 [24] = target: HESX1 (Homo sapiens, UniProt Q9UBX0 95-180, R109Q)
# Chain of HESX1 (Homo sapiens, UniProt Q9UBX0 95-180, R109Q) (Q9UBX0 95-180 R109Q): as the sequence (Q9UBX0 95-180) above, with R15Q counted along it
# SIX6 [25] = target: T17, SIX6 (Homo sapiens, UniProt O95475 114-200)
# T17 sequence: T1 sequence with I54L
# SIX6 [26] = target: T18, SIX6 (Homo sapiens, UniProt O95475 114-200, T165I)
# T18 sequence: T1 sequence with T52I, I54L
# HESX1 [27] = target: HESX1 (Homo sapiens, UniProt Q9UBX0 95-180, P111T)
# Chain of HESX1 (Homo sapiens, UniProt Q9UBX0 95-180, P111T) (Q9UBX0 95-180 P111T): as the sequence (Q9UBX0 95-180) above, with P17T counted along it
# HOXC9 [28] = target: HOXC9 (Homo sapiens, UniProt P31274 178-260, R222W)
# Chain of HOXC9 (Homo sapiens, UniProt P31274 178-260, R222W) (P31274 178-260 R222W): as the sequence (P31274 178-260) above, with R45W counted along it
# HESX1 [29] = target: HESX1 (Homo sapiens, UniProt Q9UBX0 95-180, F115L)
# Chain of HESX1 (Homo sapiens, UniProt Q9UBX0 95-180, F115L) (Q9UBX0 95-180 F115L): as the sequence (Q9UBX0 95-180) above, with F21L counted along it
# PAX4 [30] = target: T19, PAX4 (Homo sapiens, UniProt O43316 9-242, R227W)
# T19 sequence: T3 sequence with K192R, R219W
# HOXA2 [31] = target: HOXA2 (Homo sapiens, UniProt O43364 129-215, Y150S)
# Chain of HOXA2 (Homo sapiens, UniProt O43364 129-215, Y150S) (O43364 129-215 Y150S): as the sequence (O43364 129-215 R185T) above, with Y22S, T57R counted along it
# HOXA2 [32] = target: HOXA2 (Homo sapiens, UniProt O43364 129-215)
# Chain of HOXA2 (Homo sapiens, UniProt O43364 129-215) (O43364 129-215): as the sequence (O43364 129-215 R185T) above, with T57R counted along it
# Chain of HESX1 (Homo sapiens, UniProt Q9UBX0 95-180, R165K) (Q9UBX0 95-180 R165K): as the sequence (Q9UBX0 95-180) above, with R71K counted along it
sequence,measurement,setting,value
GCCAGACC,binding signal,HESX1 [1],"6.33 upbm affinity estimate (log intensity, higher = more binding, comparable within an allelic series)"
same,binding signal,SIX6 [2],"9.01 upbm affinity estimate (log intensity, higher = more binding, comparable within an allelic series)"
same,binding signal,HOXC9 [3],"9.5 upbm affinity estimate (log intensity, higher = more binding, comparable within an allelic series)"
same,binding signal,SIX6 [4],"8.79 upbm affinity estimate (log intensity, higher = more binding, comparable within an allelic series)"
same,binding signal,PAX4 [5],"9.2 upbm affinity estimate (log intensity, higher = more binding, comparable within an allelic series)"
same,binding signal,SIX6 [6],"9.01 upbm affinity estimate (log intensity, higher = more binding, comparable within an allelic series)"
same,binding signal,SIX6 [7],"8.91 upbm affinity estimate (log intensity, higher = more binding, comparable within an allelic series)"
same,binding signal,PAX4 [8],"9.05 upbm affinity estimate (log intensity, higher = more binding, comparable within an allelic series)"
same,binding signal,SIX6 [9],"9.01 upbm affinity estimate (log intensity, higher = more binding, comparable within an allelic series)"
same,binding signal,SIX6 [10],"8.95 upbm affinity estimate (log intensity, higher = more binding, comparable within an allelic series)"
same,binding signal,SIX6 [11],"8.96 upbm affinity estimate (log intensity, higher = more binding, comparable within an allelic series)"
same,binding signal,SIX6 [12],"9.08 upbm affinity estimate (log intensity, higher = more binding, comparable within an allelic series)"
same,binding signal,HESX1 [13],"6.38 upbm affinity estimate (log intensity, higher = more binding, comparable within an allelic series)"
same,binding signal,HOXA2 [14],"7.3 upbm affinity estimate (log intensity, higher = more binding, comparable within an allelic series)"
same,binding signal,SIX6 [15],"9.06 upbm affinity estimate (log intensity, higher = more binding, comparable within an allelic series)"
same,binding signal,HOXC9 [16],"9.48 upbm affinity estimate (log intensity, higher = more binding, comparable within an allelic series)"
same,binding signal,SIX6 [17],"9.03 upbm affinity estimate (log intensity, higher = more binding, comparable within an allelic series)"
same,binding signal,PAX4 [18],"9.35 upbm affinity estimate (log intensity, higher = more binding, comparable within an allelic series)"
same,binding signal,HOXC9 [19],"9.46 upbm affinity estimate (log intensity, higher = more binding, comparable within an allelic series)"
same,binding signal,HOXA2 [20],"10.5 upbm affinity estimate (log intensity, higher = more binding, comparable within an allelic series)"
same,binding signal,PAX4 [21],"9.2 upbm affinity estimate (log intensity, higher = more binding, comparable within an allelic series)"
same,binding signal,SIX6 [22],"8.94 upbm affinity estimate (log intensity, higher = more binding, comparable within an allelic series)"
same,binding signal,PAX4 [23],"9.19 upbm affinity estimate (log intensity, higher = more binding, comparable within an allelic series)"
same,binding signal,HESX1 [24],"6.33 upbm affinity estimate (log intensity, higher = more binding, comparable within an allelic series)"
same,binding signal,SIX6 [25],"9.02 upbm affinity estimate (log intensity, higher = more binding, comparable within an allelic series)"
same,binding signal,SIX6 [26],"8.93 upbm affinity estimate (log intensity, higher = more binding, comparable within an allelic series)"
same,binding signal,HESX1 [27],"6.36 upbm affinity estimate (log intensity, higher = more binding, comparable within an allelic series)"
same,binding signal,HOXC9 [28],"9.66 upbm affinity estimate (log intensity, higher = more binding, comparable within an allelic series)"
same,binding signal,HESX1 [29],"6.43 upbm affinity estimate (log intensity, higher = more binding, comparable within an allelic series)"
same,binding signal,PAX4 [30],"9.26 upbm affinity estimate (log intensity, higher = more binding, comparable within an allelic series)"
same,binding signal,HOXA2 [31],"10.4 upbm affinity estimate (log intensity, higher = more binding, comparable within an allelic series)"
same,binding signal,HOXA2 [32],"7.38 upbm affinity estimate (log intensity, higher = more binding, comparable within an allelic series)"
